Source: PubChem (Sanford-Burnham Center for Chemical Genomics)
Pyk2 oligo antag – antagonists of Pyk2 self-association, primary screen, Q293 cells, FERM NanoBiT luminescence, HTS | actives 0.83% (n = 99,000) | z-score (the deposit names both 25 µM and 10 µM) | AID 1347419, 2020 | stronger effect = lower value;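 active means Z-score of -3 or lower, scaled per plate to the spread of control and sample wells; inactive means z-score above -3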;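 further: negative z-score means lost luminescence so less FERM oligomerization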
CYP2C9 act – human CYP2C9 activators, primary screen, biochemical, luminescence; recombinant CYP2C9, luciferin-H conversion; stronger effect = higher value; factor 1 = untreated enzyme, 0 = blocked; activation factor at 5 µM; actives 1.4% (n = 96,000);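 active means activation factor of 2 or more for CYP2C9 at a 5 µM dose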;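 further: 0 = sulfaphenazole-blocked wells and 1 = vehicle-only wells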
Target sequence (P11712 whole entry, looked up): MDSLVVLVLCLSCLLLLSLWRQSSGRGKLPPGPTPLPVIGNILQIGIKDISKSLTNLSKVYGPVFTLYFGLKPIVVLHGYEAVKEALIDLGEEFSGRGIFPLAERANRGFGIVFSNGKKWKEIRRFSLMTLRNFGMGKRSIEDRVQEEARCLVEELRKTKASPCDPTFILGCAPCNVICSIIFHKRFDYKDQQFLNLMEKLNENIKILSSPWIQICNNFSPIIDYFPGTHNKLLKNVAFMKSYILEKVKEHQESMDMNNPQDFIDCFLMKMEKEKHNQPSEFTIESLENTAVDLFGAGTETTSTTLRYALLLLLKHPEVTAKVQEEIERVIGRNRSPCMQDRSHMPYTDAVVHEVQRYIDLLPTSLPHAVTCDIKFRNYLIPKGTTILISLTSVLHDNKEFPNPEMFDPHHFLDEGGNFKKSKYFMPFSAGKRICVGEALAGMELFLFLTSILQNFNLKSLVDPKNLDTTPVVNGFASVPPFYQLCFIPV
CYP2C9 inh – blockers of cytochrome P450 2C9 activity – biochemical, luminescence, ADME assay, primary screen. CYP2C9 Supersomes, luciferin-H conversion. inhibition, % at 5 µM. actives 20% (n = 96,000);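 active means blocking of liver enzyme CYP2C9 beyond about 50% at 5 µM, limit read from the data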
CYP2C19 act – human CYP2C19 activators, primary screen, biochemical, luminescence | recombinant CYP2C19, luciferin-H EGE luminescence; stronger effect = higher value; 0 = fully inhibited enzyme, 1 = untreated enzyme | activation factor at 5 µM | AID 1025, 2008 | 96,000 tested, under 10 active;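 active means activation factor of at least 2 at 5 µM in the primary screen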;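 further: 0 = wells with 2.5 mM tranylcypromine and 1 = vehicle-only wells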
CYP2C19 inh – blockers of cytochrome P450 2C19 activity – biochemical, luminescence, ADME assay, primary screen | inhibition, % at 5 µM | P33261 | CYP2C19 Supersomes, luciferin-H EGE luminescence, 30 min | actives 21% (n = 96,000);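 active means CYP2C19 inhibition above a set limit at 5 µM in the primary screen, cut at about 50% in these data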;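 further: plate controls were negative control wells for no effect and 2.5 mM tranylcypromine positive control for full effect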
The depositor's hits bear a star; / = no result shown. Rows were chosen to be rich in hits. Some 28% of all compounds tested hit in one or more screens of this group.

SMILES | Pyk2 oligo antag | CYP2C9 act | CYP2C9 inh | CYP2C19 act | CYP2C19 inh
CCOc1ccc(N/C(=C(/C(Cl)=C(Cl)Cl)[N+](=O)[O-])n2cncn2)cc1 | / | 0.3 | 68* | 0.4 | 61*
Cc1ccc(-n2nc(C)c3c2OC(N)=C(C#N)C3c2ccccc2F)cc1 (stereo not drawn) | 0.43 | 0.6 | 44 | 1.1 | -7
CC(C)OC(=O)CSc1nnc2n1C(C)(C)Cc1ccccc1-2 | 1.1 | 0.5 | 53* | 0.5 | 49
COc1ccc(C2C=C(c3ccccc3)Nc3ncnn32)cc1 (stereo not drawn) | 0.2 | 1.1 | -6 | 0.9 | 14
Cc1c(C(=O)N2CCN(CCc3ccccc3)CC2)oc2ccccc12 | -1.3 | 1.3 | -25 | 0.3 | 73*
Cc1noc(C)c1C(=O)OCC(=O)c1c(N)n(CC(C)C)c(=O)n(C)c1=O | 0.56 | 0.6 | 38 | 1 | 1
Cn1c(-c2cccc(Br)c2)cnc1NCc1cccnc1 | 2.1 | 0.4 | 64* | 0.2 | 77*
O=C(NCCN1CCOCC1)c1ccc(-c2ccccc2)cc1 | 2 | 1.1 | -11 | 1.2 | -16
Cc1ccc(OCC(=O)n2cnnc2N)c(C)c1 | / | 1.1 | -10 | 1 | -5
CCCCc1ccc(NC(=O)C2CCCO2)cc1 (stereo not drawn) | -0.95 | 0.8 | 20 | 0.9 | 11
O=C(Nc1ncc(C(F)(F)F)cc1Cl)C1COc2ccccc2O1 (stereo not drawn) | 0.75 | 0.8 | 21 | 0.2 | 80*
c1ccc(N2CCN(c3cnccn3)CC2)nc1 | -0.17 | 1 | -3 | 0.6 | 42
COc1cc(C)c(C)cc1S(=O)(=O)N1CCN(Cc2ccccc2)CC1 | -0.87 | 0.4 | 63* | 0.1 | 89*
Cc1ccc2c(CSc3nc4ccccc4c(=O)n3CCCO)cc(=O)oc2c1C | -0.9 | 0 | 96* | 0.3 | 68*
COc1ccccc1-c1nc(C#N)c(N2CCCCCC2)o1 | -0.5 | 1.3 | -25 | 0.8 | 23
COCCNC(=O)C(c1ccc(C)o1)N(C(=O)c1snc(C(N)=O)c1N)c1cccc(C)c1 (stereo not drawn) | -0.94 | 0.8 | 15 | 0.9 | 6
CCc1ccc(/C=C2\SC(=S)N(CCCC(=O)Nc3ccccn3)C2=O)cc1 | -0.15 | 0.5 | 47 | 0.7 | 26
O=Cc1ccc2noc(-c3ccc(F)cc3)c2c1 | 1.6 | 0.9 | 7 | 0.6 | 39
Cc1nnc(NC(=O)CSc2nc3ccccc3o2)s1 | -0.81 | / | / | / | /
c1ccc(CN2CCN(c3ncccn3)CC2)nc1 | / | 0.6 | 42 | 0.5 | 54*
NC(=O)C1CCN(C(=O)Nc2ccccc2)CC1 | -0.6 | 1.1 | -13 | 1.2 | -16
COCCn1nnnc1CN(Cc1ccco1)Cc1cc2cc3c(cc2[nH]c1=O)OCO3 | -0.13 | 1 | -4 | 0.9 | 10
O=C(OCc1ccco1)c1ccc(S(=O)(=O)N2CCCCC2)cc1 | 0.41 | 1.2 | -24 | 1.2 | -19
O=C(NC(=S)Nc1cccc(Cl)c1N1CCCCC1)c1cccs1 | -0.3 | 0.4 | 59* | 0.9 | 14
Cc1ccccc1NC(=O)c1ccc(CN2CCC(Cc3ccccc3)CC2)cc1 | 0.53 | 0.7 | 27 | 0.8 | 18
SMILES | Pyk2 oligo antag | CYP2C9 act | CYP2C9 inh | CYP2C19 act | CYP2C19 inh
C=C(C)c1cccc(C(C)(C)NC(=O)Nn2cnnc2)c1 | 0.89 | 0.5 | 50* | 0.3 | 73*
Cc1nn(Cc2ccc(Cl)cc2Cl)c(C)c1NC(=O)C1C2CCC(O2)C1C(=O)O (stereo not drawn) | -1 | / | / | / | /
Cc1ccc(N(C(C)C(=O)O)S(=O)(=O)c2c(C)n[nH]c2C)cc1 (stereo not drawn) | 0.04 | 0.8 | 20 | 0.9 | 11
COc1cc(OC)cc(C(=O)N2CCN(c3ncccn3)CC2)c1 | 0.97 | 0.7 | 31 | 0.6 | 44
Cc1cccc(NS(=O)(=O)c2ccc(NC(=O)CN(c3cc([N+](=O)[O-])ccc3C)S(C)(=O)=O)cc2)c1 | -0.17 | / | / | / | /
COc1ccc(CNC(=S)Nc2cccc(C)c2)cc1 | 0.41 | 1.2 | -25 | 0.2 | 81*
CC1=NC(C(F)(F)F)(C(F)(F)F)C2=C(CC(C)(C)CC2=O)N1Cc1ccco1 | 0.25 | 0.5 | 54* | 0.4 | 56*
CCn1cc(C(=O)N2CCCc3ccccc32)c2cc(OC)c(OC)cc2c1=O | -0.01 | 0.8 | 21 | 0.4 | 56*
CCOC(=O)C1CCN(S(=O)(=O)C(F)(F)c2nc3ccccc3s2)CC1 | 0.61 | 0.4 | 65* | 0 | 95*
COc1cc2c(cc1OC)C(c1ccc(-c3ccc(Cl)cc3Cl)o1)=NCC2 | -0.72 | 0.4 | 56* | 0.7 | 29
CCN1CCN(S(=O)(=O)c2ccc(S(=O)(=O)N(CC)Cc3ccccc3)cc2)CC1 | 0.67 | 0.9 | 6 | 0.5 | 47
O=S(=O)(Nc1cccc(-c2cn3cccnc3n2)c1)c1ccc(-c2ccccc2)cc1 | -0.93 | 0 | 100* | 0.2 | 81*
COCCCNC(=O)CC(NS(=O)(=O)c1ccc(Cl)cc1)c1ccco1 (stereo not drawn) | 0.35 | 0.5 | 52* | 0.4 | 61*
C=CCNc1ncnc2c1ncn2C1OC(CO)C(O)C1O (stereo not drawn) | 0.59 | 0.9 | 13 | 1 | 4
O=S(=O)(c1ccc(OCc2nc3ccccc3s2)c(Cl)c1)N1CCOCC1 | 0.1 | 0.6 | 43 | 0.7 | 26
CN1CCN(Cc2c(O)ccc3c(-c4ccccc4)cc(=O)oc23)CC1 | -0.18 | 0.8 | 19 | 0.5 | 54*
O=C(c1ccco1)N1CCN(C(c2ccccc2)c2nnnn2C2CCCC2)CC1 (stereo not drawn) | 1.4 | / | / | / | /
O=S(=O)(c1cccc(C(F)(F)F)c1)N1CCN(c2ccccc2)CC1 | -2 | 0.9 | 6 | 0.7 | 27
O=C(c1cc2ccccc2oc1=O)N(Cc1ccco1)CC1CCCO1 (stereo not drawn) | 0.96 | 0.5 | 55* | 0.9 | 12
CCc1ccc(/C=C/C(=O)C2C(=O)c3ccccc3C2=O)cc1 | -0.34 | 0.4 | 60* | 1 | 1
N#Cc1ccccc1Cn1cc(C#N)c2ccccc21 | -0.65 | / | / | / | /
Cc1c(-c2ccccc2)[n+](=O)c(-c2ccco2)c(C)n1[O-] | -0.35 | 1 | -4 | 0.1 | 87*
COc1cc(OC)cc(C(=O)N2CCN(Cc3cccc(F)c3)CC2)c1 | -0.28 | 1.3 | -32 | 0 | 98*
Cc1ccc(C)n1-c1ccc(-c2nnco2)cc1 | -0.4 | 0.9 | 10 | 0.6 | 43
O=C1C2C3CCCC3=C3CCCC3C2C(=O)N1c1ccccc1 (stereo not drawn) | 0.26 | 0.7 | 35 | 0.7 | 33
CS(=O)(=O)N1CCCC(C(=O)NCc2ccc(F)cc2)C1 (stereo not drawn) | 1.3 | 1 | 0 | 1 | 1
